# High-throughput results deposited in PubChem BioAssay by National Center for Advancing Translational Sciences (NCATS).
# TRb-SRC2 inh: TRbeta-SRC2 interaction inhibition; P10828; TRbeta-SRC2 peptide binding, fluorescence polarization; receptor liganded with 1 µM T3; Potency, µM (highest dose often 106 µM), for inactives: top-dose activity change, negative = inhibition, hits mostly inhibitors; 280,000 tested, 0.065% active; AID 1469;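 also: plate controls were bound peptide for no effect and peptide without receptor for full effect; nearly all actives have a fitted effect of over 50% in size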
#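 Human TRb LBD (0.6 uM) plus Texas Red-labeled SRC2 peptide (20 nM), 1uM T3, 5% DMSO, 5 hr at ambient temperature. Decreased polarization (555/632 nm) flags inhibition; data normalized to free and bound peptide controls.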
# RGS12 GoLoco inh: blocks human Gai1 binding to RGS12 GoLoco peptide, red readout; P63096; Gai1:RGS12 GoLoco peptide FP, rhodamine, 10 min; Potency, µM (titrated, usually from 61.6 µM), inactives show at the highest dose activity, negative = inhibition, hits mostly inhibitors; 230,000 tested, 0.44% active; active = well fitted inhibition curve with a large enough effect, not every such curve was filed as active; inactive = no such curve, though single readings can be large or run the other way; also: nearly all actives have a fitted effect of over 30% in size
# Target sequence (P63096 whole entry, looked up): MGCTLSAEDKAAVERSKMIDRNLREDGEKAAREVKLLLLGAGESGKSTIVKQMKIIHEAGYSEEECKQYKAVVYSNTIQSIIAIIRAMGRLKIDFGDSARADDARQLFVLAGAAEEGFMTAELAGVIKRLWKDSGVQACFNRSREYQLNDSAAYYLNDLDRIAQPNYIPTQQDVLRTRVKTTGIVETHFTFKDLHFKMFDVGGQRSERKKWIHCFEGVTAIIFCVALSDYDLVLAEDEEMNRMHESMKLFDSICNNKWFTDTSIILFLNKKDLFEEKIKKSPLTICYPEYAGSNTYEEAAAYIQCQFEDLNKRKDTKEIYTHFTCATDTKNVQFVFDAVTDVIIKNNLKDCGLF
# TexasRed fluor: alters Texas Red total fluorescence, flagging assay interference; Potency, µM (titrated, usually from 106 µM), without a hit: top-dose fluorescence change, negative = quenching; TRb/SRC2 Texas Red total fluorescence interference; 280,000 tested, 0.29% active; AID 1479; active = well fitted curve in either direction with a large enough effect; inconclusive = small, poorly fitted or top-dose-only effect
#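 Human TRβ ligand-binding domain (0.6 uM) and Texas Red SRC2 peptide (20 nM) in Tris buffer with 1 uM T3 and 5% DMSO were incubated with pinned compound for 5 hr at ambient temperature. Total fluorescence was computed as S + 2P (555/632 nm).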
# Tau ThT inhib: blocks human tau fibril formation measured by thioflavin T. P10636. recombinant tau K18 P301L, heparin-induced fibrillization, ThT fluorescence. Potency, µM (highest dose often 57.4 µM), without a hit: at the highest dose activity, negative = inhibition, most hits filed as inhibitors. 270,000 tested, 2.1% active; also: nearly all actives have a fitted effect of over 55% in size
# Target sequence (P10636 561-689 P618L limits assumed): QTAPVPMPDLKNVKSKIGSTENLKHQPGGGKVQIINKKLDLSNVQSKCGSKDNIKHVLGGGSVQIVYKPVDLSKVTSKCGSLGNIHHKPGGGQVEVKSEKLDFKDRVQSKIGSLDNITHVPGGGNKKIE
#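 Heparin-induced (20 uM) aggregation of recombinant human K18 P301L tau, 15 uM unlabeled with 0.24 uM labeled, pH 7 acetate buffer, 6 hr at 37 C with compound. Fibrils quantified by 30 uM ThT fluorescence after 1 hr ambient incubation.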
# Tau FP inhib: tau fibrillization inhibition (FP); 280,000 tested, 0.39% active; Potency, µM (highest dose often 57.7 µM), for the others: at the top dose activity, negative = inhibition, most hits filed as inhibitors; K18 P301L tau heparin fibrillization, Alexa594 FP, 6 h; also: nearly all actives have a fitted effect of over 55% in size
#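 Quantitative HTS format: compounds meet 15 uM recombinant K18 P301L tau and Alexa 594-tau tracer in 100 mM sodium acetate pH 7; 20 uM heparin triggers fibrillization at 37 C over 6 hr; FP gives the signal.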
# Tau fluor counter: counter-screen for tau fibril formation inhibitors | tau K18 P301L (four-repeat tau fragment) Alexa594 fluorescence, heparin fibrillization | Potency, µM (top dose mostly 57.7 µM), without a hit: top-dose activity change, negative = decrease | 280,000 tested, 0.93% active; also: nearly all actives have a fitted effect of over 55% in size
#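 Human K18 P301L tau (15 uM unlabeled plus 0.24 uM Alexa 594-labeled, final) in 100 mM sodium acetate pH 7 was mixed with compound and 20 uM heparin and incubated 6 hr at 37 C.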
# The depositor's hits bear a star; u = inconclusive; x = no result shown; ! = a repeat was not active; [ ] = dose if it differs, or a comment. Only some compounds are listed: those with a hit (about 3.1% of all), similar ones and a draw of the others. Unless noted, calls follow the shape of the dose curve; as a rule, active = well fitted curve in the direction sought with a large enough effect; inconclusive = small, poorly fitted or top-dose-only effect, or another doubt; inactive = no such curve, though single readings can be large; an effect the other way counts as inactive or inconclusive. Unless noted, % is scaled to controls: 0 for no effect and ±100 for the full control effect; potency is read from the fitted curve at half-maximal effect.
SMILES,TRb-SRC2 inh,RGS12 GoLoco inh,TexasRed fluor,Tau ThT inhib,Tau FP inhib,Tau fluor counter
COP(=O)(OC)C(Nc1cc(Cl)cc(Cl)c1)c1cccc(O)c1 (stereo not drawn),2.2%,16.2%,-0.6%,0.2%,-8.5%,-11.1%
CN(C)c1ccc(CC2C(=O)Nc3ccccc32)cc1 (stereo not drawn),-8.2%,-0.5%,5.5%,31.6µM*,u,u
COc1cc2c(C(=O)N3CCOCC3)c(CSc3ccccc3)n(C)c2cc1Br,2.5%,4.0%,-3.0%,-1.3%,5.1%,-6.0%
COc1ccc(/C=N/Nc2ncccc2[N+](=O)[O-])c(OC)c1,2.6%,8.5%,-1.2%,12.6µM*,1.3%,u
COc1ccc(OC)c(Nc2nc(-c3cccs3)cs2)c1,0.9%,-4.8%,-4.8%,u,4.2%,15.8µM*[quencher]
CCC(=O)N1CCc2cc(CNC(=O)Nc3cc(OC)c(OC)c(OC)c3)ccc21,3.5%,x,-2.3%,-11.9%,11.1%,-21.0%
O=C1/C(=C\c2ccccn2)SC(=S)N1Nc1ncc(C(F)(F)F)cc1Cl,-3.7%,-18.2%,-8.9%,28.2µM*,u,-29.5%
CC(Cc1ccc(O)c(O)c1)(NN)C(=O)O (stereo not drawn),1.5%,-17.5%,-9.6%,14.1µM*,u,-23.8%
CCCCn1cc(S(=O)(=O)c2ccc(Cl)cc2)c(=O)c2cc(F)c(N3CCCC(C)C3)cc21 (stereo not drawn),-14.8%,x,100µM*[quencher],-2.7%,7.7%,9.1%
Nc1c(C(=O)c2ccccc2)sc2snc(SCC(=O)c3ccccc3)c12,-2.6%,12.0%,-9.8%,7.94µM*,u,u
CCOc1ccc(NC(=O)CC2Nc3cccc4cccc(c34)NC2=O)cc1 (stereo not drawn),-0.1%,x,-23.3%,14.1µM*,4.1%,15.8µM*[quencher]
O=c1cc(-c2ccccc2O)oc2cc(O)ccc12,-0.3%,15.4%,2.0%,-6.5%,-15.5%,-7.7%
[O-]/C(=C(\C(=S)Nc1cccc2ccccc12)[n+]1cccc(CO)c1)c1ccc(Cl)s1,-26.8%,15.0%,-2.4%,14.1µM*,u,u
Cc1cc(C)cc(NC2=CC(c3cccc(F)c3)N(c3cc(C)cc(C)c3)C2=O)c1 (stereo not drawn),-1.5%,x,3.9%,-13.7%,-19.4%,-17.2%
O=C(O)c1ccc(O)cc1O,3.8%,-10.0%,-0.7%,x,x,x
CC(=O)N=c1sc(S(N)(=O)=O)nn1C,10.1%,-10.2%,-1.1%,11.2%,u,8.3%
COC(=O)CCC(=O)OC1(C)C(=O)C=C2C=C(C3CC3)N(Cc3ccccc3)C=C2C1=O (stereo not drawn),8.8%[11.2 µM],6.5%[14.2 µM],0.0%[11.2 µM],11.2µM*!,u,-9.3%[11.6 µM]
COc1cccc(OCC(O)CN2CC(C)CC(C)C2)c1 (stereo not drawn),2.6%,-47.7%,0.7%,5.6%,-3.5%,-2.6%
COC(=O)c1cc(NC(=O)c2cc(-c3ccc(OC)cc3)oc2C(F)(F)F)ccc1N1CCOCC1,5.7%,-0.6%,-2.8%,x,u,8.91µM*[quencher]
O=C(Nc1nnc(SCc2ccc(F)cc2)s1)C1CC(=O)N(Cc2ccccc2)C1 (stereo not drawn),3.5%,26.9%,1.0%,1.2%,14.5%,-6.7%
O=c1c(O)c(-c2ccc(O)c(O)c2)oc2cc(O)ccc12,-4.4%,-2.2%,-1.5%,5.01µM*,8.8%,u
CCOC(=O)c1cccc(NC(=O)NCc2ccc3c(c2)CCN3C(=O)CC)c1,6.2%,x,-4.9%,u,u,17.8µM*[quencher]
CC(=O)Nc1ccc(C(=O)N/N=C/c2cc(Br)cc(Br)c2O)cc1,-9.8%,19.4%,0.1%,u,0.0%,-22.1%
COc1ccc(N2C(=O)/C(=C/c3cccs3)NC2=S)cc1,1.8%,-14.1%,1.4%,22.4µM*,u,-24.7%
O=C(N/N=C/C1CC=CCC1)c1cc2ccccc2cc1O (stereo not drawn),8.9%,26.5%,-24.2%,u,-5.7%,u
CCOC(=O)c1c(-c2ccc(C)cc2)csc1NC(=O)c1cc(=O)c2cc(C)cc(C)c2o1,9.3%,x,9.7%,-17.9%,-3.0%,-12.3%
CN=c1scc(-c2cccs2)n1/N=C/c1ccccc1O,-9.1%,-11.8%,0.2%,10.6%,-7.8%,-2.9%
